Cav3 T inh: inhibitors of human Cav3.2 T-type calcium channel; O95180; Cav3.2-expressing cells, Fluo-4 calcium fluorescence FDSS; active compounds read low; B-score at 10 µM; hit rate 4% among 100,000;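 active = single-dose well whose peak fluorescence ratio is a statistical outlier from its plate by either plate-standardised score or position-corrected B-score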
CYP2C9 act: CYP2C9 (human) activation; P11712; recombinant CYP2C9, luciferin-H conversion, luminescence; active compounds read high; factor 1 = untreated enzyme, 0 = blocked; activation factor at 5 µM; hit rate 1.4% among 96,000; AID 1024;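 active = activation factor of 2 or more for CYP2C9 at a 5 µM dose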;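 note: 0 = sulfaphenazole-blocked wells and 1 = vehicle-only wells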
CYP2C19 inh: inhibitors of human CYP2C19. P33261. CYP2C19 Supersomes, luciferin-H EGE luminescence, 30 min. inhibition, % at 5 µM. hit rate 21% among 96,000;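 active = CYP2C19 inhibition above a set limit at 5 µM in the primary screen, cut at about 50% in these data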;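 note: plate controls were negative control wells for no effect and 2.5 mM tranylcypromine positive control for full effect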
CYP2C19 activ: cytochrome P450 2C19 (human) activation | P33261 | recombinant CYP2C19, luciferin-H EGE luminescence; active compounds read high; 0 = fully inhibited enzyme, 1 = untreated enzyme | activation factor at 5 µM | 96,000 tested, under 10 active | AID 1025;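 active = activation factor of at least 2 at 5 µM in the primary screen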;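 note: 0 = wells with 2.5 mM tranylcypromine and 1 = vehicle-only wells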
CYP2C9 inh: inhibitors of human CYP2C9; P11712; CYP2C9 Supersomes, luciferin-H conversion, luminescence; inhibition, % at 5 µM; hit rate 20% among 96,000;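 active = blocking of liver enzyme CYP2C9 beyond about 50% at 5 µM, limit read from the data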
An asterisk follows results filed as active; . = no result given. A selection: hits, their analogues and other compounds. The true share with any hit is near 27%.

SMILES	Cav3 T inh	CYP2C9 act	CYP2C19 inh	CYP2C19 activ	CYP2C9 inh
CCCn1c(N)c(Sc2ccc(Cl)cc2)c(=O)n(CCC)c1=O	-0.92	0.4	90*	0.1	58*
Cc1nnc(SCCn2c(Br)nc3c2c(=O)n(C)c(=O)n3C)s1	1.3	0.9	80*	0.2	8
O=C(c1cccs1)N(Cc1ccco1)Cc1cc2ccccc2[nH]c1=O	0.085	0.3	75*	0.3	67*
CC(C)c1ccc(CN(C(=O)C2COc3ccccc3O2)C2CCS(=O)(=O)C2)cc1 (stereo unspecified)	-4.4*	0.7	5	1	32
CCOc1ccc2c(C)c(C)c(=O)oc2c1OCC	-0.14	2.5*	51*	0.5	-152
COC(C[C@H](O)[C@@H](C)[C@H](O)COCc1ccccc1)OC	0.52	.	.	.	.
Cc1cccc(CSc2nnc(N)n2-c2ccccc2)c1	1	.	.	.	.
OCCCc1nc2n(n1)C(c1ccccc1)C=C(c1ccccc1)N2 (stereo unspecified)	-0.74	1	-1	1	-2
COc1ccccc1C(=O)O/N=C1/CCCc2c1ccc(OC)c2[N+](=O)[O-]	0.72	0.5	85*	0.1	51*
Cn1c(Cc2cccs2)n[nH]c1=S	0.047	1.1	4	1	-7
CCC(Sc1nc2cc3c(cc2c(=O)n1Cc1ccco1)OCO3)C(=O)Nc1cccc(OC)c1 (stereo unspecified)	-1.4	0.4	24	0.8	60*
CCOC(=O)c1cc(C(C)(C)C)oc1CN	0.39	.	.	.	.
Cc1ccccc1C1NS(=O)(=O)N=C1N (stereo unspecified)	0.053	0.9	1	1	12
COc1ccc(C2=Nn3c(nnc3-c3ccco3)SC2)cc1	0.75	0.4	56*	0.4	64*
Cc1cc(C(=O)CSc2nnc(Nc3ccccc3F)s2)c(C)n1CC1CCCO1 (stereo unspecified)	-6.9*	0.4	53*	0.5	56*
COc1cccc(OCCOc2ccccc2OC(C)C)c1	-1.7	0.8	90*	0.1	22
COc1ccc(NC(=O)C(C/C=C(/C)Cl)C(C)=O)cc1 (stereo unspecified)	-0.3	.	.	.	.
Cc1cc(N)n2ncc(-c3cccc(Br)c3)c2n1	-1	0.3	39	0.6	72*
CCOC(=O)c1ccc(N2C(=O)CC(N3CCC(Nc4ccc(F)cc4)CC3)C2=O)cc1 (stereo unspecified)	0.43	0.8	22	0.8	19
O=C1OC(OC2CCCCC2)(c2ccccc2)c2ccccc21 (stereo unspecified)	-0.76	0.7	9	0.9	26
Cc1nc2c(C(=O)N3CCCC3)cnn2c(C)c1Cc1c(F)cccc1Cl	0.69	1.2	54*	0.5	-20
COc1cccc(C2=CC(c3cccs3)n3nnnc3N2)c1 (stereo unspecified)	-2	0.6	38	0.6	40
CC(=O)n1cc([C@H]2C=C(C(N)=O)O[C@@H](OCc3ccc(CO)cc3)C2)c2ccccc21	0.32	.	.	.	.
O=C(c1csc2c1CCCC2)N1CCN(c2cccc(C(F)(F)F)c2)CC1	-1.2	1.6	65*	0.3	-61
Cc1ccc(-c2onc3ccc(C=O)cc23)cc1	1	0.8	25	0.7	25
SMILES	Cav3 T inh	CYP2C9 act	CYP2C19 inh	CYP2C19 activ	CYP2C9 inh
CC1=C(C(=O)OCC(C)C)C(c2ccsc2)NC(=O)N1 (stereo unspecified)	.	0.5	65*	0.3	52*
CCn1c(SCc2nc(-c3cccs3)no2)nnc1-c1c[nH]c2ccccc12	-3	0.4	15	0.9	57*
COc1cccc(-c2nnc(SCc3nc4ccccc4[nH]3)n2N)c1	.	1.1	22	0.8	-13
COc1ccc(-c2cc3nc(C4CCN(C(=O)OC(C)(C)C)CC4)c(C(=O)O)cn3n2)cc1	-0.79	0.2	-5	1.1	75*
CN1CC(c2ccccc2)C2(SC(=S)N(Cc3ccco3)C2=O)C12C(=O)Nc1ccccc12 (stereo unspecified)	-4.7*	0	96*	0	95*
CCc1nc(SCC(=O)Nc2sc(C)c(C)c2C(=O)OC)c2ccccc2n1	-0.19	0.5	14	0.9	54*
O=S(=O)(c1ccc(Cl)nc1)N1CCN(Cc2ccc3c(c2)OCO3)CC1	-0.033	0.3	63*	0.4	74*
COc1ccc(CCNC(=O)CN2CCN(c3ccccc3Cl)CC2)cc1	-3.1	0.5	43	0.6	47

Assay outcomes from PubChem.
